Laboratory results as given in the supplement of paper PMC10849652.
The full data set covers some 8,800 targets. This sample favours those with a hit. About 0.5% of all pairs of compound and target were hits. A number with no mark means an inactive call.

Each target was assayed with CC1=C(C2=C(C=C1)C(=O)C3=CC=CC=C3N2CCCN)C (assay: log2 fold change, soluble protein after heating vs DMSO (PISA); higher = thermal stabilisation; K562 lysate, 10 uM; active = over 0.2 and 3.5 SD of the protein, either way, in both replicates (recomputed)).
In short: (§1)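 Values give the log-two fold change in thermal stability against solvent controls, from duplicates. Crude K562 extract at 1 mg/mL protein, made by dounce homogenisation in PBS pH 7.4 with 1 mM MgCl2, was treated with 10 μM compound for 30 min. After 3 min heating across 48°C-58°C, aliquots were pooled, adjusted to 0.5% NP-40 at 4°C and centrifuged at 21,000xg for 90 min. The supernatant was measured by TMTpro 16plex LC-MS/MS with channel sums equalised.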

Sequence of UniProt Q8N3R9 (Q8N3R9 whole entry, looked up): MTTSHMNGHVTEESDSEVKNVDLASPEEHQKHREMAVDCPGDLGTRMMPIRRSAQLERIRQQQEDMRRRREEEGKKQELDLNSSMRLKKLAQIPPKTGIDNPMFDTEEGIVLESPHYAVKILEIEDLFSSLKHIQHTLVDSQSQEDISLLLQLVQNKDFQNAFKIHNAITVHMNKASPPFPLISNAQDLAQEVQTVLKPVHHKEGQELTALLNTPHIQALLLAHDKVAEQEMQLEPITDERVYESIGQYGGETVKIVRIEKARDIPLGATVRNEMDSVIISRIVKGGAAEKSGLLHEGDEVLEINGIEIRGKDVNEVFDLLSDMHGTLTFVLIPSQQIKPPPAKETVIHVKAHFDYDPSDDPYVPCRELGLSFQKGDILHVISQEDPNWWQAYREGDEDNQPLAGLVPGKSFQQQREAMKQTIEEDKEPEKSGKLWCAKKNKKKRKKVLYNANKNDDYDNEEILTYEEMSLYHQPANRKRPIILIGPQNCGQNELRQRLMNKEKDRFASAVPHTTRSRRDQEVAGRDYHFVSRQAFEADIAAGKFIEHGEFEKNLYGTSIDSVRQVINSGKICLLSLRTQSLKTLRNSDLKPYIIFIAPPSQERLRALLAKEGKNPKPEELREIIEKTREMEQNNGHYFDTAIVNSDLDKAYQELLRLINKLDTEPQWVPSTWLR
Sequence of UniProt Q9H204 (Q9H204 whole entry, looked up): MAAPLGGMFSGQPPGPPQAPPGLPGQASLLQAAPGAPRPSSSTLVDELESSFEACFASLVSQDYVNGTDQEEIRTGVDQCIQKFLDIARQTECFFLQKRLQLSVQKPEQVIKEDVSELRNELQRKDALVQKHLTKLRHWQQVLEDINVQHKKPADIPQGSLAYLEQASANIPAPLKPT
Sequence of UniProt O75970 (O75970 whole entry, looked up): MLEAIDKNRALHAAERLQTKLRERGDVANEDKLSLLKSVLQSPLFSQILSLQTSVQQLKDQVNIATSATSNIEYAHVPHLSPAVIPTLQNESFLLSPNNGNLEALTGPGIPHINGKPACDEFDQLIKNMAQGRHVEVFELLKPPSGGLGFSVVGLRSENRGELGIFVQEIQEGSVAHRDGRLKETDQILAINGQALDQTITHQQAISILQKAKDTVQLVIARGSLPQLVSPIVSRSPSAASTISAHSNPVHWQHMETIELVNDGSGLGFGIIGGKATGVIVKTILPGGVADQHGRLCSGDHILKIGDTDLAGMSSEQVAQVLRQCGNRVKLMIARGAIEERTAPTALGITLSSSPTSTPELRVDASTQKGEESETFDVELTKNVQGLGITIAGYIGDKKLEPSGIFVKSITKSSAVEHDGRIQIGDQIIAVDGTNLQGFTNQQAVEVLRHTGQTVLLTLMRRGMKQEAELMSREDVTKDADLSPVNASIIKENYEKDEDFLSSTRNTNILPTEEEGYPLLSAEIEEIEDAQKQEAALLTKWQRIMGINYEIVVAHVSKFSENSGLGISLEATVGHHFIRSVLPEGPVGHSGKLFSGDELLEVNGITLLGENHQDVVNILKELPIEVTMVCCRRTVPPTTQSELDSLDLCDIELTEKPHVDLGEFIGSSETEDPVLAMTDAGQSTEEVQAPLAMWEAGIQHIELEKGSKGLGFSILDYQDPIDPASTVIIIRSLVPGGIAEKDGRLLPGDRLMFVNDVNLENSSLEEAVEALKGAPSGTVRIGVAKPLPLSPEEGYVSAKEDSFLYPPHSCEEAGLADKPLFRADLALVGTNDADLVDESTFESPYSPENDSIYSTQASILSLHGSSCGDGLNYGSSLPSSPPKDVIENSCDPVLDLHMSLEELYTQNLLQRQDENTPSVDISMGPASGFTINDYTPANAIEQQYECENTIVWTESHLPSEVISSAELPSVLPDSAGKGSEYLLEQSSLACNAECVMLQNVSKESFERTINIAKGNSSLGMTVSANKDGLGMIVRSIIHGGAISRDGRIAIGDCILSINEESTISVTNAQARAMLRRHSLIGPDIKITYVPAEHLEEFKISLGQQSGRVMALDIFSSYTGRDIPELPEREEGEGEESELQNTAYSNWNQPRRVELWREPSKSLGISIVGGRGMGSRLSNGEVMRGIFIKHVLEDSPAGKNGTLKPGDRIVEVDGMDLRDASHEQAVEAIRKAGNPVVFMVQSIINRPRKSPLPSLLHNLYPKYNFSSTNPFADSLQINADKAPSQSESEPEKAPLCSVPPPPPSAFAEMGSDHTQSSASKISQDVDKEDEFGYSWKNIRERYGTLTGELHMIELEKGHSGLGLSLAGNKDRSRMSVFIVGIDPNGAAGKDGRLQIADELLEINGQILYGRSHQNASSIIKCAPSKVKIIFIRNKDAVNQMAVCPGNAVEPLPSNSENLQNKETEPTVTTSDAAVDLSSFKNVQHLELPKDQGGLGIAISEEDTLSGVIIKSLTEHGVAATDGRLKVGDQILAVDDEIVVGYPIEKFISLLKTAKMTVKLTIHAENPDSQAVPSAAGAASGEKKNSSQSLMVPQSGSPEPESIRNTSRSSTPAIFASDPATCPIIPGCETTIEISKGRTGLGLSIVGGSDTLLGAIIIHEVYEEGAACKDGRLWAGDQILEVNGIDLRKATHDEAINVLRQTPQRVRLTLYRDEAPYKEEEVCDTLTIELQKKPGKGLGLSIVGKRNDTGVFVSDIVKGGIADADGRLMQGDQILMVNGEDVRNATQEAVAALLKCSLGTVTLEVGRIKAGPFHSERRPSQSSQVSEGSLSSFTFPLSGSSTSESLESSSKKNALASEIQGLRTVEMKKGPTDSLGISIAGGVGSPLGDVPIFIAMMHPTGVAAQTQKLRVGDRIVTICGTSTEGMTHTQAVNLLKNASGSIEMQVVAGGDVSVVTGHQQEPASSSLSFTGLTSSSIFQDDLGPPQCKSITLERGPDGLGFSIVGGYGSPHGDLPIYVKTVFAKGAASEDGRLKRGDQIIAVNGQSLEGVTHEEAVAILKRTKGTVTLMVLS
Sequence of UniProt Q5T3J3 (Q5T3J3 whole entry, looked up): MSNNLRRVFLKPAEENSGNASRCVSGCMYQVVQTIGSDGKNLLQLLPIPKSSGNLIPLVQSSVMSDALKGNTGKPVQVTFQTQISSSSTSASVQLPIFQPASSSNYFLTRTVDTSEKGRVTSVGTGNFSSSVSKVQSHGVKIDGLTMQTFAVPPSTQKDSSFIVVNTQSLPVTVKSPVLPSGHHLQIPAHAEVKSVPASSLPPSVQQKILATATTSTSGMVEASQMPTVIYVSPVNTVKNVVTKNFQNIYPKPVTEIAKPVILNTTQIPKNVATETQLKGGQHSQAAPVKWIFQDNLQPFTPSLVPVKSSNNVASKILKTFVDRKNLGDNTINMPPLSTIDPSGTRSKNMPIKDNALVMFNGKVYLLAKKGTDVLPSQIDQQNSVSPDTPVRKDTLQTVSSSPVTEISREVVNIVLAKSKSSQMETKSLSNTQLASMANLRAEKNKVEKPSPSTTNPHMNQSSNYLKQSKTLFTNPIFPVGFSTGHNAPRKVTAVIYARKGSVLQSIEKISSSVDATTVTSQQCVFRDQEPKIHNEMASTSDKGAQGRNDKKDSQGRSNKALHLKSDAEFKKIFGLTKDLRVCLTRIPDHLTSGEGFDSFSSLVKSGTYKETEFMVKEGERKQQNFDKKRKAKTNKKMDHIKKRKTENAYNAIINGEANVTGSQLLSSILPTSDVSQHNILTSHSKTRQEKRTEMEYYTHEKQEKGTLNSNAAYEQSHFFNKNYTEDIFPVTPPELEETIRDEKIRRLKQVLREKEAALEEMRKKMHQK
Sequence of UniProt P53778 (P53778 whole entry, looked up): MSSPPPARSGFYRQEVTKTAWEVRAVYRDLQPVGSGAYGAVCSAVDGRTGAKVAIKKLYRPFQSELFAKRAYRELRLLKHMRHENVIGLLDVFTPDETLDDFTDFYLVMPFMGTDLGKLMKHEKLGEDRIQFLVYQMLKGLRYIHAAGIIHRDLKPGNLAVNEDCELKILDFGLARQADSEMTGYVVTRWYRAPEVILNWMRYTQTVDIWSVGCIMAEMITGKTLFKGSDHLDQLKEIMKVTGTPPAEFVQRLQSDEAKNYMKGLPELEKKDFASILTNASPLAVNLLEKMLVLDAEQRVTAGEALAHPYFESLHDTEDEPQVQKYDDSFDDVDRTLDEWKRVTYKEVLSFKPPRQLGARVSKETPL
Sequence of UniProt P01116 (P01116 whole entry, looked up): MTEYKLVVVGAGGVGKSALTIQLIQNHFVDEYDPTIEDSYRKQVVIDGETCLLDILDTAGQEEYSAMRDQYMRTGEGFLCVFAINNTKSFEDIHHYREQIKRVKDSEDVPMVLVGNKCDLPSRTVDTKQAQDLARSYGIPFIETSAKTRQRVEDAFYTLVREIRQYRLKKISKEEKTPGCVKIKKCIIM
Sequence of UniProt O14782 (O14782 whole entry, looked up): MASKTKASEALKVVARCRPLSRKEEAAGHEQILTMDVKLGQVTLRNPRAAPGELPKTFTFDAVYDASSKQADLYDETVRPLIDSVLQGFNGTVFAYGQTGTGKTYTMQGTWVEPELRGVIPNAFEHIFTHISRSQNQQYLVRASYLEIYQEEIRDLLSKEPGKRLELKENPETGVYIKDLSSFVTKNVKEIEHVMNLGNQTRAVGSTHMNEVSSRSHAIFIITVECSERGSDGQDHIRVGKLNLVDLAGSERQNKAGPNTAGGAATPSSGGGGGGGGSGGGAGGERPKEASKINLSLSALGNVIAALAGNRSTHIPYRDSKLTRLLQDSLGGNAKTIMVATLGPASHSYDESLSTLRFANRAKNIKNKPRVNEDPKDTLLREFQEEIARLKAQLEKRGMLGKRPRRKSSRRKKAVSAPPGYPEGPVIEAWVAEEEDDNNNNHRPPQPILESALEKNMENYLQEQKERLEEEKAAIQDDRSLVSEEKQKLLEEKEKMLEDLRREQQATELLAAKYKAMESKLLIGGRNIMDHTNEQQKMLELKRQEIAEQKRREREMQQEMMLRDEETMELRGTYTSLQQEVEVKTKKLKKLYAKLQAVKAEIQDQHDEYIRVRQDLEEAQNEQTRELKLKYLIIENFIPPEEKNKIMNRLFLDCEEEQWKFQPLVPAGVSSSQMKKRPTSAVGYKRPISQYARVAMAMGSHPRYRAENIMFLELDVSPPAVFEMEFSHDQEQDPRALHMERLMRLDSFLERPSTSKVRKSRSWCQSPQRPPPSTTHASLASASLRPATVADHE

| Target | log2 fold change |
| --- | --- |
| KIFC3 isoform 6 (UniProt Q9BVG8) | -0.231 |
| KIF21A (UniProt H0YI78) | 0.017 |
| KMT2B (UniProt Q9UMN6) | -0.135 |
| MAPK12 (UniProt P53778) | 0.08 |
| MPP5 (UniProt Q8N3R9) | -0.067 |

These targets were tested with CC1=C(C=C(C=C1)NC(=O)C2=CC(=CC=C2)C(C)(C)C#N)NC3=CC4=C(C=C3)N=CN(C4=O)C in the same assay as above.
In short: as §1

| Target | log2 fold change |
| --- | --- |
| LRIF1 (UniProt Q5T3J3) | -0.031 |
| KIF26A (UniProt Q9ULI4) | 0.033 |
| KRI1 (UniProt Q8N9T8) | 0.02 |
| MEGF8 (UniProt Q7Z7M0) | 0.079 |
| MAP3K4 isoform 2 (UniProt Q9Y6R4) | -0.005 |
| MDM2 isoform 11 (UniProt Q00987) | -0.074 |
| KRAS (UniProt P01116) | -0.048 |
| MMS22L (UniProt Q6ZRQ5) | -0.049 |
| MBTPS1 (UniProt Q14703) | 0.008 |
| MAPK7 (UniProt Q13164) | -0.034 |
| MARF1 (UniProt Q9Y4F3) | 0.004 |
| MOCS3 (UniProt O95396) | 0.079 |
| LRP1 (UniProt Q07954) | 0.378 |
| LSM11 (UniProt P83369) | -0.161 |
| LYN isoform 2 (UniProt P07948) | 0.333 |
| KIF3C (UniProt O14782) | -0.007 |

| Target | log2 fold change |
| --- | --- |
| MED28 (UniProt Q9H204) | 0.11 |
| KRAS isoform 2 (UniProt P01116) | -0.025 |
| MAPKAP1 (UniProt Q9BPZ7) | 0.007 |
| LGALS3BP (UniProt Q08380) | -0.009 |
| LRRC9 (UniProt Q6ZRR7) | 0.042 |
| KIF18B (UniProt Q86Y91) | 0 |
| MRC2 (UniProt Q9UBG0) | 0.133 |
| MPDZ (UniProt O75970) | 0.057 |
| LRRC7 (UniProt Q96NW7) | -0.062 |
| MRPL22 (UniProt Q9NWU5) | -0.017 |
| MARCHF6 (UniProt O60337) | 0.004 |
| KIFC3 isoform 6 (UniProt Q9BVG8) | 0.193 |
| KMT2B (UniProt Q9UMN6) | -0.072 |
| LRRIQ1 (UniProt Q96JM4) | 0.671 (active) |
| MAPK12 (UniProt P53778) | 0.002 |
| MPP5 (UniProt Q8N3R9) | 0.017 |

Each target was assayed with CC1=C(C=C(C=C1)NC(=O)C2=CC(=CC=C2)N(C)C)NC(=O)C3=CC=C(C=C3)O in the same assay as above.
In short: as §1

| Target | log2 fold change |
| --- | --- |
| LRIF1 (UniProt Q5T3J3) | 0.046 |
| MEX3A (UniProt A1L020) | -0.162 |
| KIF26A (UniProt Q9ULI4) | -0.048 |
| KRI1 (UniProt Q8N9T8) | 0.046 |
| MEGF8 (UniProt Q7Z7M0) | 0.154 |
| MDM2 isoform 11 (UniProt Q00987) | 0.076 |
| KRAS (UniProt P01116) | 0.07 |
| MBTPS1 (UniProt Q14703) | 0.048 |
| MARF1 (UniProt Q9Y4F3) | 0.01 |
| MOCS3 (UniProt O95396) | 0.001 |
| LYN isoform 2 (UniProt P07948) | -0.008 |
| MDM1 (UniProt Q8TC05) | -0.019 |
| KIF3C (UniProt O14782) | 0.023 |
| MED28 (UniProt Q9H204) | 0.021 |
| KRAS isoform 2 (UniProt P01116) | 0.004 |
| MAPKAP1 (UniProt Q9BPZ7) | -0.034 |
| MPDZ (UniProt O75970) | 0.076 |
| LRRC7 (UniProt Q96NW7) | 0.09 |
| MRPL22 (UniProt Q9NWU5) | 0.051 |
| LRRIQ1 (UniProt Q96JM4) | 0.047 |
| MAPK12 (UniProt P53778) | -0.012 |
| MPP5 (UniProt Q8N3R9) | 0.014 |

The targets below were run with CC1=CC=C(C=C1)SC2=C3C=C(SC3=CN=C2)C(=O)N in the same assay as above.
In short: as §1

| Target | log2 fold change |
| --- | --- |
| LRIF1 (UniProt Q5T3J3) | -0.197 |
| KRAS (UniProt P01116) | -0.058 |
| MMS22L (UniProt Q6ZRQ5) | 0.007 |
| LY6E (UniProt Q16553) | -0.042 |
| MAPK7 (UniProt Q13164) | -0.013 |
| LRP1 (UniProt Q07954) | -0.049 |
| MDM1 (UniProt Q8TC05) | -0.079 |
| KIF3C (UniProt O14782) | 0.044 |
| MED28 (UniProt Q9H204) | 0.009 |
| KRAS isoform 2 (UniProt P01116) | 0.059 |
| LGALS3BP (UniProt Q08380) | 0 |
| KIF18B (UniProt Q86Y91) | -0.121 |
| MPDZ (UniProt O75970) | -0.029 |
| LRRC7 (UniProt Q96NW7) | 0.086 |
| MRPL22 (UniProt Q9NWU5) | 0.069 |
| MARCHF6 (UniProt O60337) | 0.032 |
| KIF21A (UniProt H0YI78) | 0.031 |
| LRRIQ1 (UniProt Q96JM4) | -0.069 |
